# Counter-ions that a name gives are not always drawn.
# Tests used:
# Conditions in all cases: 20 µM; incubation time: 27 h, anaerobic, 37 °C;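 for the amine columns active = adjusted P below 0.05 in both replicates with a change the same way and a mean fold change under 0.8 or over 1.25; inactive = the rest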
# [1] = test system: Clostridium sporogenes DSM 1664; experiment: growth (OD595) fold change vs plate DMSO controls (fold change (ratio)); higher = more growth
# How it was run: (§1)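 Shaken 96-well cultures in mGAM, grown anaerobically for 27 h at 37 °C, were read at 595 nm. OD came from blank-subtracted readings, corrected for background with 20 µM compound solutions in water and scaled by a calibration factor of 5. Growth is the fold change versus the plate's median DMSO control. Values average 2 biological replicates, and any fold change above 1.5 is NA.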
# Escherichia coli IAI1 [2] = experiment: as above
# How it was run: as §1
# [3] = test system: Klebsiella aerogenes DSM 30053; experiment: as above
# How it was run: as §1
# [4] = test system: Ruminococcus gnavus DSM 108212; experiment: as above
# How it was run: as §1
# [5] = test system: Klebsiella aerogenes DSM 30053; experiment: fold change of Histamine concentration vs plate DMSO controls (fold change (ratio)); higher = more amine produced, active = hit call of the paper (significant change in both replicates, either direction)
# How it was run: (§2)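 Amines were quantified by LC–triple-quadrupole MS in dynamic MRM mode against external calibration curves, with drift correction within each batch. The samples were whole anaerobic mGAM cultures of four gut bacterial strains, grown for 27 h at 37 °C in 80 µL wells and extracted with cold acetonitrile/methanol with 0.1% formic acid, then centrifuged. Values are reported as fold change over DMSO controls on the same plate. The mean of 2 biological replicates is given.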
# [6] = test system: Clostridium sporogenes DSM 1664; experiment: fold change of Tryptamine concentration vs plate DMSO controls (fold change (ratio)); higher = more amine produced, active = hit call of the paper (significant change in both replicates, either direction)
# How it was run: as §2
# [7] = test system: Ruminococcus gnavus DSM 108212; experiment: as above
# How it was run: as §2
# Escherichia coli IAI1 [8] = experiment: fold change of Putrescine concentration vs plate DMSO controls (fold change (ratio)); higher = more amine produced, active = hit call of the paper (significant change in both replicates, either direction)
# How it was run: as §2
# [9] = test system: Klebsiella aerogenes DSM 30053; experiment: as above
# How it was run: as §2
# Escherichia coli IAI1 [10] = experiment: fold change of Cadaverine concentration vs plate DMSO controls (fold change (ratio)); higher = more amine produced, active = hit call of the paper (significant change in both replicates, either direction)
# How it was run: as §2
# [11] = test system: Klebsiella aerogenes DSM 30053; experiment: as above
# How it was run: as §2
# [12] = test system: Ruminococcus gnavus DSM 108212; experiment: fold change of 2-Phenylethylamine concentration vs plate DMSO controls (fold change (ratio)); higher = more amine produced, active = hit call of the paper (significant change in both replicates, either direction)
# How it was run: as §2
Structure (SMILES),growth [1],growth (Escherichia coli IAI1 [2]),growth [3],growth [4],fold change of Histamine concentration [5],fold change of Tryptamine concentration [6],fold change of Tryptamine concentration [7],fold change of Putrescine concentration (Escherichia coli IAI1 [8]),fold change of Putrescine concentration [9],fold change of Cadaverine concentration (Escherichia coli IAI1 [10]),fold change of Cadaverine concentration [11],fold change of 2-Phenylethylamine concentration [12]
CN[C@@H]1C[C@@H](c2ccc(Cl)c(Cl)c2)c2ccccc21 [Indatraline hydrochloride],1.13,1.06,0.959,0.932,0.904 (inactive),1.29 (inactive),0.8 (inactive),0.811 (inactive),0.863 (inactive),0.98 (inactive),1.1 (inactive),0.883 (inactive)
O=NN(CCO)CCO [DMNA (N-nitrosodiethanolamine)],0.95,1.15,1,1.09,0.975 (inactive),0.994 (inactive),1.05 (inactive),1.03 (inactive),0.957 (inactive),0.978 (inactive),1.03 (inactive),1.08 (inactive)
Cc1cc(C)nc(Nc2ccccc2)n1,0.995,1.06,0.999,1.01,0.986 (inactive),1 (inactive),1 (inactive),1.05 (inactive),1.02 (inactive),1.05 (inactive),1.02 (inactive),1.04 (inactive)
CC(C)C[C@H]1C(=O)N2CCC[C@H]2[C@]2(O)O[C@](NC(=O)[C@@H]3C=C4c5cccc6[nH]c(Br)c(c56)C[C@H]4N(C)C3)(C(C)C)C(=O)N12 [Bromocryptine mesylate],1.19,1.05,1.11,1.06,0.914 (inactive),0.868 (inactive),1.03 (inactive),1.03 (inactive),0.98 (inactive),1.04 (inactive),1.01 (inactive),1 (inactive)
O=P(Oc1ccccc1)(Oc1ccccc1)Oc1ccccc1 [Triphenyl PO4],0.98,1.03,1.02,1.04,0.998 (inactive),1.16 (inactive),0.971 (inactive),1.01 (inactive),0.842 (inactive),0.993 (inactive),1.14 (inactive),0.995 (inactive)
"O=C1C=CC(=O)C=C1 [1,4-Benzoquinone]",0.883,0.868,0.844,0.66,0.996 (inactive),1.02 (inactive),1.18 (inactive),0.967 (inactive),1 (inactive),0.943 (inactive),1.11 (inactive),1.66 (active)
C[N+](C)(C)CCCl,1.05,0.994,0.986,0.97,1.01 (inactive),1.03 (inactive),1.06 (inactive),0.949 (inactive),0.82 (inactive),0.863 (inactive),1.08 (inactive),1.06 (inactive)
CCC1(CC)C(=O)C=CNC1=O [Pyrithyldione],0.889,0.977,1.04,0.877,1.03 (inactive),0.966 (inactive),1.02 (inactive),1.01 (inactive),1.03 (inactive),1 (inactive),1.02 (inactive),0.996 (inactive)
O=c1[nH]c2ccccc2n1CCCN1CCC(n2c(=O)[nH]c3cc(Cl)ccc32)CC1 [Domperidone],0.989,0.963,1.08,0.669,0.906 (inactive),1.03 (inactive),0.984 (inactive),1.01 (inactive),0.951 (inactive),1.03 (inactive),1 (inactive),1.03 (inactive)
CCC(CC)Nc1c([N+](=O)[O-])cc(C)c(C)c1[N+](=O)[O-],1.11,1.01,0.983,1.02,1.07 (inactive),1.04 (inactive),0.998 (inactive),0.991 (inactive),1.01 (inactive),1.01 (inactive),0.992 (inactive),1.01 (inactive)
CC(C)C[C@H](CN)CC(=O)O [Pregabalin],0.96,0.982,0.982,0.865,1.06 (inactive),1.04 (inactive),1.05 (inactive),1.03 (inactive),1 (inactive),1.02 (inactive),0.982 (inactive),1.06 (inactive)
CC1(C)C(C=C(Cl)Cl)C1C(=O)OC(C#N)c1ccc(F)c(Oc2ccccc2)c1 (mixture of isomers),0.877,1.01,0.965,1,1.09 (inactive),0.985 (inactive),0.996 (inactive),0.971 (inactive),1.03 (inactive),1.09 (inactive),1.02 (inactive),1.02 (inactive)
C1CCc2nnnn2CC1 [Pentylenetetrazole],1.14,0.976,1,0.873,0.957 (inactive),0.963 (inactive),0.836 (inactive),0.994 (inactive),0.975 (inactive),1.01 (inactive),0.998 (inactive),0.876 (inactive)
COP(=O)(OC)OC=C(Cl)Cl,1.05,1.03,0.995,1.07,0.89 (inactive),1.05 (inactive),1.06 (inactive),0.985 (inactive),0.921 (inactive),0.964 (inactive),1.06 (inactive),1.07 (inactive)
CCCCN(CCCC)N=O [DBNA (N-nitrosodibutylamine)],0.789,0.729,0.673,0.238,1.03 (inactive),1.01 (inactive),1.01 (inactive),1.03 (inactive),1.02 (inactive),1.05 (inactive),1.01 (inactive),1.01 (inactive)
Clc1ccc(C(c2ccc(Cl)cc2)C(Cl)(Cl)Cl)cc1,0.984,0.974,0.996,1.12,1.03 (inactive),1.02 (inactive),0.962 (inactive),1.06 (inactive),1.02 (inactive),0.957 (inactive),1 (inactive),0.914 (inactive)
Cc1cc(C)c(C2=C(OC(=O)CC(C)(C)C)C3(CCCC3)OC2=O)c(C)c1,0.884,1.02,1.01,0.937,1 (inactive),0.972 (inactive),1.01 (inactive),1.01 (inactive),1.02 (inactive),0.983 (inactive),0.999 (inactive),1.01 (inactive)
Oc1ccc(Cl)cc1Cc1cc(Cl)ccc1O [Dichlorophen],0.903,0.835,0.919,0.819,1.13 (inactive),0.732 (inactive),0.561 (active),1.21 (inactive),0.97 (inactive),1.66 (active),0.975 (inactive),0.635 (inactive)
c1ccc2c(c1)-c1cccc3cccc-2c13 [Fluoranthene],0.942,0.967,0.964,1.01,1.04 (inactive),1.01 (inactive),1.02 (inactive),0.995 (inactive),1.01 (inactive),1.01 (inactive),0.976 (inactive),1.04 (inactive)
CNC(=O)Oc1cccc(/N=C/N(C)C)c1,0.913,0.992,0.988,1.04,1.02 (inactive),1.04 (inactive),0.993 (inactive),0.96 (inactive),1 (inactive),1.02 (inactive),1 (inactive),0.934 (inactive)
CS(=O)(=O)c1cc(C(F)(F)F)ccc1C(=O)c1cnoc1C1CC1,0.937,1.09,1.09,0.964,0.825 (inactive),0.986 (inactive),0.989 (inactive),0.958 (inactive),0.976 (inactive),0.905 (inactive),1.01 (inactive),1 (inactive)
COc1cccc(C(=O)NN(C(=O)c2cc(C)cc(C)c2)C(C)(C)C)c1C,0.988,1.01,1.01,1.17,0.994 (inactive),0.948 (inactive),0.932 (inactive),1.03 (inactive),0.983 (inactive),0.968 (inactive),0.986 (inactive),0.92 (inactive)
O=[N+]([O-])c1ccc2ccc3cccc4ccc1c2c34 [1-Nitropyrene],0.638,1.04,1,0.914,0.971 (inactive),0.785 (inactive),0.952 (inactive),1.03 (inactive),1 (inactive),0.96 (inactive),1.01 (inactive),0.967 (inactive)
CO/N=C(/C(=O)OC)c1ccccc1CO/N=C(\C)c1cccc(C(F)(F)F)c1,0.917,1.01,0.98,1.1,1.02 (inactive),0.956 (inactive),0.991 (inactive),0.982 (inactive),0.987 (inactive),0.95 (inactive),1.02 (inactive),0.951 (inactive)
CN(C)C(=O)Oc1cccc([N+](C)(C)C)c1 [Neostigmine bromide],0.939,0.975,1.01,0.886,0.992 (inactive),1.07 (inactive),1.03 (inactive),0.992 (inactive),0.998 (inactive),1.02 (inactive),1 (inactive),1.01 (inactive)
CN1C[C@H](C(=O)N[C@]2(C)O[C@@]3(O)[C@@H]4CCCN4C(=O)[C@H](Cc4ccccc4)N3C2=O)C[C@@H]2c3cccc4[nH]cc(c34)C[C@H]21 [Dihydroergotamine tartrate],1.2,1.13,1.1,0.827,0.89 (inactive),0.928 (inactive),0.982 (inactive),1.06 (inactive),0.984 (inactive),0.966 (inactive),1.01 (inactive),0.921 (inactive)

# From the supplement of paper PMC12494721
